In PubChem BioAssay (NCI):
About 83,000 compounds went through this panel and 20% of them were active in at least one assay; those are over-represented in the sample as a whole.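 Cells were grown in 96-well plates and exposed to the test compound at a single concentration for 48 hours; results are reported as percent growth, with values below 10 considered active.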 Unmarked numbers belong to inactive results. Active and inactive are the calls of the source.

Experiments:
Experiment in all cases: NCI-60 one-dose screen, 48 h (100 = growth as untreated, 0 = no growth, -100 = all killed)
Conditions in all cases: 10 µM unless noted
HCT-15 colon = tested on: HCT-15 colon
HT29 colon = tested on: HT29 colon
SNB-75 CNS = tested on: SNB-75 CNS
SNB-19 CNS = tested on: SNB-19 CNS
U251 CNS = tested on: U251 CNS
PC-3 prostate = tested on: PC-3 prostate
SK-MEL-5 melanoma = tested on: SK-MEL-5 melanoma
UACC-62 melanoma = tested on: UACC-62 melanoma
LOX IMVI melanoma = tested on: LOX IMVI melanoma
SK-MEL-28 melanoma = tested on: SK-MEL-28 melanoma
SK-MEL-2 melanoma = tested on: SK-MEL-2 melanoma
EKVX NSCLC = tested on: EKVX NSCLC
SN12C renal = tested on: SN12C renal
UO-31 renal = tested on: UO-31 renal
TK-10 renal = tested on: TK-10 renal
ACHN renal = tested on: ACHN renal
CAKI-1 renal = tested on: CAKI-1 renal
A498 renal = tested on: A498 renal
CCRF-CEM leukemia = tested on: CCRF-CEM leukemia
MOLT-4 leukemia = tested on: MOLT-4 leukemia

| Compound | growth (HCT-15 colon) | growth (HT29 colon) | growth (SNB-75 CNS) | growth (SNB-19 CNS) | growth (U251 CNS) | growth (PC-3 prostate) | growth (SK-MEL-5 melanoma) | growth (UACC-62 melanoma) | growth (LOX IMVI melanoma) | growth (SK-MEL-28 melanoma) | growth (SK-MEL-2 melanoma) | growth (EKVX NSCLC) | growth (SN12C renal) | growth (UO-31 renal) | growth (TK-10 renal) | growth (ACHN renal) | growth (CAKI-1 renal) | growth (A498 renal) | growth (CCRF-CEM leukemia) | growth (MOLT-4 leukemia) |
| --- | --- | --- | --- | --- | --- | --- | --- | --- | --- | --- | --- | --- | --- | --- | --- | --- | --- | --- | --- | --- |
| CN(C)CCNC(=O)n1cc(-c2ccncc2)c(-c2cc(O)cc(Cl)c2)n1 | 77.1% | 88.5% | 103% | 106% | 81.6% | 112% | 77.3% | 36.4% | 76.3% | 35.2% | 96.3% | 107% | 91.9% | 104% | 92.6% | 80.6% | 109% | 82.2% | 88% | 86.4% |
| COc1ccc(/C(C)=N/NC(=O)c2ccc(S(C)(=O)=O)cc2)cc1OC | 97.9% | 117% | 85.9% | 105% | 104% | 99.3% | 106% | 102% | 106% | 105% | 101% | 96.3% | 100% | 91.9% | 102% | 108% | 91.6% | 94.1% | 115% | 71.1% |
| NNC(=O)CSc1nc2scc(-c3ccccc3)c2c(=O)n1-c1ccccc1 | 101% | 121% | 88.3% | 107% | 103% | 80.5% | 88.4% | 90.2% | 78.7% | 111% | 101% | 103% | 101% | 76.2% | 178% | 103% | 106% | 87.4% | 106% | 96% |
| COc1ccc(C2c3cccn3-c3ccccc3N2C(C)=O)cc1 (stereo not given) | 87.7% | 115% | 77.4% | 100% | 106% | 78.4% | 96.1% | 86.3% | 96.1% | 108% | 117% | 85.9% | 99.8% | 70.6% | 103% | 99% | 84.2% | 86% | 88.3% | 1.08% (active) |
| O=c1c2cc(Br)cc(Br)c2nc(-c2ccc(Cl)cc2)n1/N=C\c1ccccc1F | 88.3% | 77.3% | 13.7% | 68.8% | 55.1% | -87.1% (active) | 89.4% | 70.7% | 70.3% | 98.4% | 78.4% | 63.7% | 58.2% | 21.6% | 33.1% | 26.4% | 27% | 85.6% | 71.7% | 74% |
| Cn1cnc([N+](=O)[O-])c1S(=O)(=O)Oc1ccccc1 | 55% | 88.7% | 103% | 102% | 90.5% | 86.5% | 99.6% | 99.4% | 59.5% | 106% | 98.2% | 103% | 99.2% | 75.1% | 101% | 17.1% | 62.9% | 108% | 6.29% (active) | 76.5% |
| O=C(CSc1nc2c(n1Nc1ccccc1)-c1ccccc1SC2)Nc1nccs1 | 87.5% | 102% | 69.7% | 99.4% | 93.8% | 78.8% | 101% | 83.3% | 97.1% | 112% | 102% | 89.3% | 95.3% | 63.1% | 120% | 95.2% | 73.7% | 77% | 84.5% | 82.5% |
